The text below walks through data of PubChem BioAssay.

Active and inactive are the calls of the source.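 The calls were made as follows, unless noted: active = visually confirmed hit in the image check and inhibition above 20%; inconclusive = visually confirmed hit but inhibition not above 20%; inactive = no visual hit in the image check.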

Assay [1] is described as follows: inhibitors of TNFa-induced NFkB p65 translocation, primary screen, imaging, HUVEC, MLSMR starter and 10KST1 sets (AID 438;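 active = inhibition above 20% together with a positive visual image hit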;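 also: compound added about 3h40 before a 20 min TNFalpha stimulation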;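 as to inhibition: signal is the nuclear over cytoplasmic p65 intensity ratio per well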). To be noted: HUVEC TNFa-induced p65 nuclear translocation; cell count: measured here: nuclei count (cytotoxicity indicator), at 2.08 µM; inhibition: at 2 µM, stronger effect = higher value, 0% TNFa-plus-vehicle, 100% no-TNFa wells.
Assay [2] can be described thus: inhibitors of mutant huntingtin aggregation, primary screen, imaging, exon1htt(103Q)mCFP cells, high-content imaging (AID 483;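 active = visual image review flags a hit and inhibition of aggregation exceeds 20%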;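 also: compound exposure lasted 3 days before fixation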;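 as to nuclei count: percent of the per-plate median nuclei count of sample wells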). The note with it: exon1htt(103Q)mCFP cell line, aggregate imaging, at 2 µM; inhibition of aggregation: stronger effect = higher value; nuclei count: measured here: cell count, toxicity.
Assay [3] is described as follows: inhibitors of E-selectin induction by TNFa, primary screen, imaging, HUVEC, immunofluorescence, MLSMR starter and 10KST1 sets (AID 487).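 As to inhibition: signal is fraction of cell area covered by stained E-selectin grains.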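 As to nuclei count: 100% = median nuclei count of all wells on the same plate.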 The note with it: HUVEC TNFalpha-induced E-selectin immunofluorescence imaging, at 2 µM; inhibition: stronger effect = higher value; nuclei count: measured here: cell number, toxicity.
For assay [4], the target named is Voltage-gated potassium channel subunit beta-2 (Rattus norvegicus) (UniProt P62483). Briefly: KvBeta enzyme negative modulators, primary screen, biochemical, NADPH fluorescence (AID 622;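 active = fluorescence slope higher than the sample average by over 3 SD, cut at about -0.22 in these data, passing the limit was not always enough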;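 also: slope of raw intensity against log time taken from 70 to 1610 s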). The note with it: recombinant KvBeta, 4-cyanobenzaldehyde reduction, at 10 µM, stronger effect = higher value.
The target is the same in assay [5]. Briefly: KvBeta positive modulators, primary screen, biochemical, NADPH fluorescence (AID 623;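 active = NADPH fluorescence slope more negative than the mean of all samples by about 3 SD, 99.7% confidence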;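 also: fluorescence intensity change per second fitted from 20 to 320 s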). The note with it: Recombinant KvBeta, NADPH fluorescence decrease slope, 10 min; at 10 µM; stronger effect = lower value.
The target of assay [6] is Alpha-2C adrenergic receptor (Homo sapiens) (UniProt P18825). Briefly: modulators of alpha2C/GIRK thallium flux, primary screen, cell-based, HEK293 alpha2C/GIRK1/2 (AID 624;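 active = fluorescence slope after compound addition differing from the mean of all screened samples at 99.7% confidence, in either direction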;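 also: slope of fluorescence ratio to pre-addition baseline per second over 15 to 24 s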). The note with it: thallium flux BTC fluorescence, at 10 µM, actives lie on both sides.
Assay [7] can be described thus: inhibitors of Sendai virus-induced IRF3 signaling, primary screen, TLR/RLR signaling modifier project, cell-based, Sendai virus stimulus, luciferase, 10K MLSCN set (AID 602276;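 active = inhibition at or above 50% at 10 µM; inactive = inhibition below 50%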;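 also: firefly luciferase from ISG56 promoter only with Renilla not read in this screen; 0% = Sendai virus plus DMSO and 100% = medium plus DMSO without virus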). The note with it: HEK293 RL24 IRF3 luciferase reporter, at 10 µM, stronger effect = higher value.
Assay [8] is described as follows: inhibitors of poly I:C-induced TLR3 signaling, primary screen, cell-based, poly I:C stimulus, luciferase, 10K MLSCN set (AID 602277;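 active = inhibition of the reporter signal at or above 50%; inactive = inhibition below 50%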). The note with it: HEK293-TLR3 RL24 IRF3 luciferase reporter, at 10 µM, stronger effect = higher value. On the technique in general: Reporter assays use an easily measured gene product as a stand-in for the process of interest.

Sequence of Voltage-gated potassium channel subunit beta-2 (Rattus norvegicus) (P62483 whole entry, looked up): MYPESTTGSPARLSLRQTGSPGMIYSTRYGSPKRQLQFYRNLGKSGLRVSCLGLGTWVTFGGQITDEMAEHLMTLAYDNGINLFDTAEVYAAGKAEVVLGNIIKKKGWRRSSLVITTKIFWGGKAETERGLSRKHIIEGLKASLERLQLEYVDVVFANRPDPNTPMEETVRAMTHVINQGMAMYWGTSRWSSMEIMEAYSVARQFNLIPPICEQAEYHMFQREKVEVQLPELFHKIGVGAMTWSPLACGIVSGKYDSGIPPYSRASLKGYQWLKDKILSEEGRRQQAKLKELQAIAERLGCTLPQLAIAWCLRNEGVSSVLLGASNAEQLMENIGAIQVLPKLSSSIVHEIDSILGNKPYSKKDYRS
Sequence of Alpha-2C adrenergic receptor (Homo sapiens) (P18825 whole entry, looked up): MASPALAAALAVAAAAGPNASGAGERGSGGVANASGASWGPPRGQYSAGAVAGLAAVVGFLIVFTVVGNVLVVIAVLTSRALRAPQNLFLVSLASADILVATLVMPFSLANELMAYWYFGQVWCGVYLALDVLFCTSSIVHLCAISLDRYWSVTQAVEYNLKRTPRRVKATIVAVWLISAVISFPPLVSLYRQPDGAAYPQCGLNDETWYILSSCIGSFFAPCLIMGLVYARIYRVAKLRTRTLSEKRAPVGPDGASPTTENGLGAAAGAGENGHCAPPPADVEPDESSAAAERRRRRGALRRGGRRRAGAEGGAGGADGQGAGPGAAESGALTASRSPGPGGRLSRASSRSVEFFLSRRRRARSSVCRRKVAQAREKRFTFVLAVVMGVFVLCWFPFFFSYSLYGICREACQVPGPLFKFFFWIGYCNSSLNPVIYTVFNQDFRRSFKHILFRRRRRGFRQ

Consider `COc1ccc(NC(=O)CSc2c(C)nn(-c3nnc(C)c(=O)[nH]3)c2C)cc1`, for which the cell count in assay [1] stood at 387. Further, the inhibition is -4.5% (inactive) in assay [1], -170% (inactive) in assay [3], 1.41% (inactive) in assay [7] and 3.06% (inactive) in assay [8]. Further, the inhibition of aggregation in assay [2] was -12.6% (inactive). Also, the nuclei count turned out to be 107% in assay [2] and 134% in assay [3]. In assay [4], the fluorescence slope was -0.537 (inactive). The NADPH fluorescence slope in assay [5] is 2e-05 (inactive). For the same compound, the slope in assay [6] was 0.00687 (inactive).
`CN1CCN(CC#CCC(O)(c2ccccc2)C2CCCC2)CC1` (centres undefined): in assay [1], the cell count is 415. In addition, the inhibition is 2.2% (inactive) in assay [1], -21.3% (inactive) in assay [3], 7.06% (inactive) in assay [7] and 4.71% (inactive) in assay [8]. The inhibition of aggregation in assay [2] is -1.8% (inactive). Besides, the nuclei count in assay [2] came out at 99.7%; in assay [3], 118%. Further, in assay [4], the fluorescence slope was -0.428 (inactive). In addition, the NADPH fluorescence slope in assay [5] was -4.8e-05 (inactive). In addition, the slope in assay [6] is 0.00551 (inactive).
On to `O=S(=O)(Nc1ccc2c(c1)OCO2)c1ccc(Br)s1`, for which the cell count in assay [1] turned out to be 285. Further, the inhibition was -5.5% (inactive) in assay [1], 8.4% (inactive) in assay [3], 0.155% (inactive) in assay [7] and -19.3% (inactive) in assay [8]. In assay [2], the inhibition of aggregation was 14.8% (inactive). The values for the nuclei count in assay [2] and in assay [3] were 92.9% and 95.6%, respectively. Further, the fluorescence slope in assay [4] is -0.31 (inactive). The NADPH fluorescence slope in assay [5] was 1.5e-05 (inactive). Also, the slope in assay [6] is 0.00308 (inactive).
Consider `CCOC(=O)C(CCc1nnc(N)s1)C(=O)OCC`, for which the cell count in assay [1] worked out at 710. Also, the inhibition is -6.3% (inactive) in assay [1], -16.4% (inactive) in assay [3], 16.5% (inactive) in assay [7] and 11.9% (inactive) in assay [8]. In addition, in assay [2], the inhibition of aggregation is 3.1% (inactive). Also, the nuclei count in assay [2] is 105%; in assay [3] it was 98.7%. For the same compound, the fluorescence slope in assay [4] is -0.474 (inactive). For the same compound, in assay [5], the NADPH fluorescence slope was 1.7e-06 (inactive). In addition, in assay [6], the slope is 0.00419 (inactive).
On to `Cc1ccc(-c2nnc(N3CCN(C(=O)CN4C(=O)c5ccccc5C4=O)CC3)c3ccccc23)cc1`, for which the cell count in assay [1] was found to be 375. For the same compound, the inhibition is 10.2% (inactive) in assay [1], -158% (inactive) in assay [3], 8.25% (inactive) in assay [7] and 12.9% (inactive) in assay [8]. In assay [2], the inhibition of aggregation was -15.9% (inactive). In addition, the nuclei count is 109% in assay [2] and 133% in assay [3]. The fluorescence slope in assay [4] was -0.468 (inactive). Further, the NADPH fluorescence slope in assay [5] is -5.9e-05 (inactive). For the same compound, the slope in assay [6] was 0.00522 (inactive).
In the case of `O=C(NCc1ccccn1)C(C(=O)c1ccc(F)cc1)n1ccccc1=O` (centres undefined), in assay [1], the cell count was 531. Further, the inhibition was -1.5% (inactive) in assay [1], -117% (inactive) in assay [3], -10.6% (inactive) in assay [7] and 3.51% (inactive) in assay [8]. Besides, the inhibition of aggregation in assay [2] is 3.1% (inactive). Moreover, the nuclei count was 70.7% in assay [2] and 219% in assay [3]. In addition, the fluorescence slope in assay [4] was -0.472 (inactive). Besides, the NADPH fluorescence slope in assay [5] was -3.8e-05 (inactive). In addition, the slope in assay [6] was 0.0066 (inactive).
Consider `O=C(c1c(F)cccc1F)N(Cc1ccccn1)C1CCCC1`, for which, in assay [1], the cell count worked out at 521. For the same compound, the inhibition in assay [1] was -11.2% (inactive); in assay [3], 40.9% (inactive); in assay [7] it was -7.47% (inactive); in assay [8] it was -6.01% (inactive). Moreover, the inhibition of aggregation in assay [2] was 24.2% (inactive). Also, the nuclei count in assay [2] was determined as 110%; in assay [3] it was 87.3%. Besides, in assay [4], the fluorescence slope is -0.534 (inactive). In addition, the NADPH fluorescence slope in assay [5] was 2e-06 (inactive). Also, the slope in assay [6] is 0.00412 (inactive).
With `CC1Cc2nc(SCC(=O)Nc3nccs3)n(C)c(=O)c2S1` (centres undefined), the cell count in assay [1] stood at 584. The inhibition in assay [1] was 12% (inactive); in assay [3] it was -23.5% (inactive); in assay [7] it was 11.6% (inactive); in assay [8], 28.2% (inactive). Also, in assay [2], the inhibition of aggregation is 12.8% (inactive). The nuclei count came to 109% in assay [2] and 111% in assay [3]. The fluorescence slope in assay [4] was -0.539 (inactive). The NADPH fluorescence slope in assay [5] is -2.7e-05 (inactive). The slope in assay [6] is 0.00648 (inactive).
On to `COc1ccc(N2CCN(C(=O)C(OC(C)=O)c3ccccc3)CC2)cc1` (centres undefined), for which, in assay [1], the cell count is 594. The inhibition was -4.7% (inactive) in assay [1], -2.4% (inactive) in assay [3], 11.4% (inactive) in assay [7] and 11.3% (inactive) in assay [8]. For the same compound, in assay [2], the inhibition of aggregation was -4.8% (inactive). The nuclei count was found to be 92.4% in assay [2] and 95.4% in assay [3]. Further, the fluorescence slope in assay [4] is -0.386 (inactive). Also, the NADPH fluorescence slope in assay [5] is 4.8e-05 (inactive). Further, the slope in assay [6] was 0.00658 (inactive).
`COCC(=O)N(c1ccc(C(C)C)cc1)C1C=CS(=O)(=O)C1` (centres undefined): in assay [1], the cell count was 691. Further, the inhibition was -23.8% (inactive) in assay [1], -55.5% (inactive) in assay [3], 7.64% (inactive) in assay [7] and 28.1% (inactive) in assay [8]. For the same compound, in assay [2], the inhibition of aggregation is 20.8% (inactive). The values for the nuclei count in assay [2] and in assay [3] were 129% and 103%, respectively. Further, the fluorescence slope in assay [4] is -0.314 (inactive). The NADPH fluorescence slope in assay [5] is -7.6e-06 (inactive). In addition, in assay [6], the slope is 0.00672 (inactive).
Turning to `COC(=O)C1(C)NC(c2cccs2)C2C(=O)N(c3ccccc3F)C(=O)C21` (centres undefined), in assay [1], the cell count came to 334. Also, the inhibition in assay [1] is 2.8% (inactive); in assay [3], -24.7% (inactive); in assay [7] it was -3.44% (inactive); in assay [8], -0.188% (inactive). Further, the inhibition of aggregation in assay [2] was -16.9% (inactive). In addition, the nuclei count in assay [2] came out at 101%; in assay [3] it was 119%. Further, in assay [4], the fluorescence slope was -0.52 (inactive). Also, the NADPH fluorescence slope in assay [5] was 2.7e-06 (inactive). Also, in assay [6], the slope was 0.00503 (inactive).
Turning to `Cc1ccc(S(=O)(=O)Nc2cc(C(=O)O)ccc2N2CCCCC2)cc1`, in assay [1], the cell count is 518. Moreover, the inhibition in assay [1] was -20.1% (inactive); in assay [3], -107% (inactive); in assay [7], 11.2% (inactive); in assay [8] it was 29.2% (inactive). The inhibition of aggregation in assay [2] was 15.4% (inactive). Besides, the results for the nuclei count in assay [2] and in assay [3] were 98.1% and 114%, respectively. In addition, the fluorescence slope in assay [4] is -0.42 (inactive). Besides, the NADPH fluorescence slope in assay [5] is -2.5e-05 (inactive). Also, the slope in assay [6] was 0.00575 (inactive).
For the compound `CCOC(=O)C1CCCN(c2c(NCc3ccco3)c(=O)c2=O)C1` (centres undefined), the cell count in assay [1] amounted to 614. Further, the inhibition in assay [1] is -7.3% (inactive); in assay [3], -52.6% (inactive); in assay [7] it was -5.89% (inactive); in assay [8] it was 16.5% (inactive). Besides, in assay [2], the inhibition of aggregation was -5.7% (inactive). Moreover, the nuclei count in assay [2] was determined as 99.7%; in assay [3], 128%. In addition, the fluorescence slope in assay [4] is -0.531 (inactive). Also, the NADPH fluorescence slope in assay [5] is -1.5e-05 (inactive). For the same compound, in assay [6], the slope was 0.00732 (inactive).
As for `O=C(CN(C1CCCCC1)S(=O)(=O)c1ccccc1)NCc1cccnc1`, in assay [1], the cell count was 671. Besides, the inhibition in assay [1] is 2% (inactive); in assay [3], -75.7% (inactive); in assay [7] it was 5.99% (inactive); in assay [8], 13.7% (inactive). For the same compound, in assay [2], the inhibition of aggregation was -28.8% (inactive). Also, the nuclei count in assay [2] came to 110%; in assay [3], 119%. Further, the fluorescence slope in assay [4] is -0.308 (inactive). Besides, the NADPH fluorescence slope in assay [5] is -3e-05 (inactive). Moreover, the slope in assay [6] was 0.00649 (inactive).

By inhibition is commonly meant the relative decrease from the control value, in per cent.
